From PubChem
Marburg entry inh = qHTS for inhibitors of binding or entry into cells for Marburg Virus | Potency, µM (titrated, usually from 37.8 µM), inactives show top-dose activity change, negative = inhibition, most hits filed as inhibitors | Marburg virus pseudotyped entry inhibition, cell reporter | AID 540276, 2011 | 1.8% of 300,000 active; calls by dose curve; tested in HEK293 cells; note: potency is the fitted concentration of half-maximal effect
VACV Venus inh = qHTS for Stage-Specific Inhibitors of Vaccinia Orthopoxvirus: Venus Reporter Primary qHTS; Vaccinia virus Venus reporter expression, fluorescence; Potency, µM (highest dose often 36.5 µM), inactives show at the highest dose activity change, negative = inhibition, actives largely listed as inhibitors; 0.46% of 330,000 active; calls by dose curve; tested in A549 cells; note: potency is the fitted concentration of half-maximal effect; nearly all actives have a fitted effect of over 30% in size
FMDV antiviral = High Throughput Screening for Foot and Mouth Disease Virus Antivirals; FMDV antiviral cell-based qHTS; Potency, µM (top dose mostly 57.9 µM), without a hit: at the highest dose activity change, negative = inhibition, hits mostly inhibitors; 1.2% of 410,000 active; AID 1159524, 2015; calls by dose curve; tested in HEK293T cells; note: read-out not given here; potency is the fitted concentration of half-maximal effect; nearly all actives have a fitted effect of over 45% in size
HCMV antiviral = qHTS Assay for inhibitors of the human cytomegalovirus (HCMV). HFF cells, HCMV-luciferase reporter, 72 h; stronger effect = lower value. activity change, negative = inhibition, % at 57.5 µM. 4.5% of 410,000 active; in the data active = activity change below about -60%; inconclusive = no clear call, values can overlap the other calls; inactive = above about -39%
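Luciferase read-out from HCMV-luciferase-infected HFFs (MOI 1 PFU/cell) 72 h post infection at 37C; compounds added after 16 h cell attachment; activity normalized between buffer-only basal and Salinomycin (10uM) inhibitor controls.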
Vaccinia mCherry = qHTS for Stage-Specific Inhibitors of Vaccinia Orthopoxvirus: mCherry Reporter Primary qHTS. Vaccinia virus mCherry reporter infection, fluorescence. Potency, µM (doses to about 36.5 µM), for the others: at the highest dose activity change, negative = inhibition, most hits filed as inhibitors. 0.63% of 310,000 active. AID 720579, 2013; calls by dose curve; tested in A549 cells; note: potency is the fitted concentration of half-maximal effect; nearly all actives have a fitted effect of over 35% in size
LASV entry inh = qHTS for Inhibitors of binding or entry into cells for Lassa Virus; 1.2% of 300,000 active; Lassa virus pseudotype entry inhibition, cell reporter; AID 540256, 2011; Potency, µM (titrated, usually from 37.9 µM), without a hit: top-dose activity change, negative = inhibition, usual class: inhibitors; calls by dose curve; tested in HEK293 cells; note: potency is the fitted concentration of half-maximal effect; nearly all actives have a fitted effect of over 50% in size
An asterisk follows results filed as active; i = inactive; u = inconclusive; x = not tested or not shown; [ ] = another dose, or the depositor's remark. The list is not random: actives were taken first. Their share in the collection is about 6.5%. % is set by controls: 0 for no effect and ±100 for the full control effect.

SMILES | Marburg entry inh | VACV Venus inh | FMDV antiviral | HCMV antiviral | Vaccinia mCherry | LASV entry inh
O=C(O)c1ccc(-c2ccc(Cl)cc2Cl)o1 | 20.4% | x | 16.5% | 9.7 | x | u
Cc1ccc(-c2cc(C(F)F)nc(S(C)(=O)=O)n2)cc1 | u | -4.4% | 31.6µM* | -6.8 | -0.7% | u
Cc1nc2cnc(N3CCNCC3)nc2n(C2CC2)c1=O | x | x | -15.6% | x | x | x
CS(=O)(=O)CCNCc1ccc(-c2ccc3ncnc(Nc4ccc(OCc5cccc(F)c5)c(Cl)c4)c3c2)o1 | x | x | x | -13.7 | x | x
CC(O)(COc1ccccc1)c1ccc2c(c1)CN(C/C=C/c1ccco1)CCO2 (stereo not given) | x | 3.1% | -5.2% | x | -4.8% | x
COc1ccc2[nH]c(=O)c(CN(CC3CCCO3)C(=O)Nc3ccc(F)cc3)cc2c1 (stereo not given) | u | -10.8% | 14.1µM* | -31.0 | -18.8% | 11.2µM*
Cc1cccc(OCC(=O)Nc2ccc3c(c2)nc(CN2CCCCC2)n3C)c1 | u | -31.1% | 12.6µM* | u | -9.5% | u
CCOC(=O)C1CCN(c2ncnc3c2oc2ccccc23)CC1 | -7.3% | -3.2% | x | 41.1 | -20.7% | -22.9%
Cc1cc(=O)n(Cc2ccccc2)c(O)c1C#N | 2.6% | -8.0% | -11.3% | -7.2 | -22.5% | 2.1%
COc1ccc(S(=O)(=O)NCCc2sc(-c3cccc(C)c3)nc2C)cc1 | x | -0.4% | 10.7% | -5.5 | -0.9% | -18.5%[46.1 µM]
COc1cccc(C(=O)c2sc(NC(C)C)nc2N)c1 | u | 7.08µM* | 9.5% | -96.8* | x | 8.8%
Cc1cc(C)c2sc(N(CCCN(C)C)C(=O)c3ccc(S(=O)(=O)N(C)C4CCCCC4)cc3)nc2c1 | u | 12.6µM* | u | -5.1 | 14.1µM* | u
CCc1ccc(-c2cc(C)no2)cc1S(=O)(=O)N1CCN(c2ccc(OC)cc2)CC1 | u | -14.1% | -22.8% | -67.0* | -14.9% | u
O=C(Nc1ccccc1)Nc1cc(OCC(F)(F)F)cc(OCC(F)(F)F)c1 | u | u | -19.9% | -100.1* | u | u
CCOC(=O)c1c(C)[nH]c(CCC(=O)Nc2ccccc2C(=O)OC)c1C | x | -7.5% | -8.2% | -72.6* | -10.7% | -17.4%[46.1 µM]
COc1ccccc1NS(=O)(=O)c1ccc(C)c(NC(=O)c2ccc(S(=O)(=O)N3CCCCCC3)cc2)c1 | u | -26.2% | -24.6% | -69.3* | -29.9% | -12.9%
CCN1C(=O)/C(=C2\C=CC3=C(CCCC3)N2CC)SC1=S | -6.6% | x | x | x | x | x
CCn1c(C)nc2cc(C(=O)N/N=C/c3ccc(O)c(O)c3O)ccc21 | u | 0.9% | -26.7% | -7.7 | -11.7% | -9.6%
Cc1ccc(-n2nc(C)c(NC(=O)CCl)c2C)cc1 | u | u | -25.5% | -100.6* | u | 10µM*
CS(=O)(=O)c1ccc(C(=O)OCC(=O)N2CCOCC2)cc1[N+](=O)[O-] | x | x | u | -79.5* | x | x
COc1ccc2c(c1)c1nnc(SCCN3CCOCC3)nc1n2C | x | -11.0% | x | x | -8.3% | x
CCOC(=O)c1ccc(NC(=O)CN2Cc3ccccc3C2=O)cc1 | x | -10.0% | -8.4% | 4.0 | -12.9% | -23.8%[46.1 µM]
Nc1nnc(CCCCc2cccs2)o1 | 8.7% | 10µM* | -0.9% | -31.7 | i | -12.4%
c1ccc2c(Nc3ccc4c(c3)OCCO4)c3c(nc2c1)CCC3 | x | x | u | -78.8* | x | x
CCOC(=O)CCc1c(C)nc2cc(-c3cc(OC)cc(OC)c3)[nH]n2c1=O | 4.8%[46.1 µM] | 0.1% | -10.3% | 5.0 | -11.7% | 20.9%[46.1 µM]
SMILES | Marburg entry inh | VACV Venus inh | FMDV antiviral | HCMV antiviral | Vaccinia mCherry | LASV entry inh
COC(=O)c1ccc(NC(=O)CC2C(=O)N(c3ccc(Cl)cc3)C(=O)N2Cc2cccs2)cc1 (stereo not given) | x | -12.1% | -10.2% | -14.1 | -6.1% | -21.7%[46.1 µM]
COc1ccc2nc3c(cc2c1)c(NC(=O)c1cccs1)nn3CC(C)C | u | u | 1.5% | -83.5* | x | -19.3%
CC(C)=CCCC(C)=CCN1C(=O)[C@@]2(CC(C)=C[C@@H](COCc3ccccc3)O2)c2ccccc21 | 6.4%[14.2 µM] | x | x | x | x | x
CC1CCCN1c1ccnc2cc(Cl)ccc12 (stereo not given) | u | -7.7% | -21.1% | -39.2 | -13.4% | -12.0%[46.1 µM]
O=[N+]([O-])c1ccc2c(c1)C(N1CCN(CCO)CC1)Cc1ccc(F)cc1S2 (stereo not given) | x | -15.8% | -14.2% | 8.7 | i | x
CCCC[C@]12Cc3cc(C#N)ccc3[C@H](O1)c1c(cc(C)n(Cc3ccccc3)c1=O)O2 | -22.7%[14.2 µM] | x | x | x | x | x
CCC1CCCCN1C(=O)c1nn(-c2ccc(C)cc2)c(=O)c2c1c1ccccc1n2C (stereo not given) | 0.9%[46.1 µM] | 3.7% | u | 0.9 | -3.9% | 21.9%[46.1 µM]
O=C(NC1CCCCC1)c1nnc2n1CCN(Cc1cccc(C(F)(F)F)c1)C2 | x | x | x | 21.2 | x | x
Cc1ccc(Cn2c(=N)n(CC(O)c3ccco3)c3ccccc32)cc1 (stereo not given) | 11.2µM* | u | u | -26.3 | x | -20.8%
CC(NC1=CC(=O)c2cccnc2C1=O)C(O)c1ccccc1 (stereo not given) | 11.2µM* | 10µM* | 28.2µM* | -99.3* | u | u
CCC(C)[C@H](NC(=O)c1cc2cc(Cl)ccc2n1C)C(=O)N1CCC(C(=O)O)CC1 (stereo not given in full) | 0.2%[46.1 µM] | -10.0% | -5.9% | -67.6* | i | -0.3%[46.1 µM]
CN1CCN(Cc2nc3ccccc3c(=O)n2Cc2nc(-c3ccc4ccccc4c3)cs2)CC1 | u | 12.6µM* | u | -76.3* | u | u
Cc1ccc(C(=O)Nc2ccc(-c3nc4ccccc4s3)c(O)c2)c(C)c1 | x | -7.6%[7.34 µM] | 13.1% | -62.8* | -14.3%[7.34 µM] | 19.3%[46.1 µM]
O=S(=O)(NCCSc1nnnn1-c1ccccc1)c1cccs1 | u | u | 5.0% | -81.5* | x | 2.3%
O=C(Nc1ccccc1F)c1ccc2c(Cl)c3c(nc2c1)CCC3 | u | -8.2% | 10µM* | -86.5* | -1.7% | u
COc1ccc(/C=C2\CCc3ccccc3C2=O)cc1OC | -11.2% | u | 15.3% | u | 7.94µM* | 1.1%
CN1CCN(C2Cc3ccccc3Sc3cc(C(F)(F)F)ccc32)CC1 (stereo not given) | u | -26.8% | 11.9% | -108.8* | u | u
CCCCn1c(C)nc2cc(S(=O)(=O)N3CCOCC3)ccc21 | x | x | 0.0% | -24.4 | x | x
Cc1ccc(C)c(S(=O)(=O)N2CCN(Cc3ccc(O)c4ncccc34)CC2)c1 | 7.3µM* | u | -5.2% | -100.4* | u | 9.2µM*
O=Cc1cc([N+](=O)[O-])ccc1N1CCN(Cc2ccc3c(c2)OCO3)CC1 | 2.6%[46.1 µM] | -12.8% | -25.7% | -102.0* | -6.1% | 7.4%[46.1 µM]
COc1ccc(-c2cc(C(F)(F)F)nc(SCC(=O)NCCc3ccc(OC)c(OC)c3)n2)cc1 | 19.6%[46.1 µM] | -8.1% | -26.5% | -11.8 | -6.6% | 15.4%[46.1 µM]
COc1ccc(N(CC(=O)NCc2ccccc2OC)S(=O)(=O)c2ccccc2)cc1 | 10µM* | -19.5% | -13.7% | -17.2 | i | 4.7%[46.1 µM]
